# Screening results from PubChem BioAssay.
# Most compounds without a hit are left out; they make up all but 2.5% or so of the library.
# APEX1 inh = qHTS Assay for Inhibitors of the Human Apurinic/apyrimidinic Endonuclease 1 (APE1); recombinant APE1, TAMRA/BHQ-2 abasic DNA cleavage fluorescence; DNA repair nuclease/redox regulator APEX1 (Homo sapiens), P27695; Potency, µM (series often up to 65.8 µM), inactives show at the top dose activity change, negative = inhibition, most hits filed as inhibitors; AID 2517, 2012; hit rate 0.35% among 350,000;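 also: plate controls were vehicle for no effect and reference inhibitor for full effect; nearly all actives have a fitted effect of over 55% in size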
#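 APE1 at 0.75 nM preincubated 15 min at room temperature with compound. Reaction then started with 50 nM double-stranded THF-abasic substrate labelled with TAMRA/BHQ-2, and 525/598 nm fluorescence read kinetically. Activity taken as third-minus-first read difference, normalized to DMSO and NSC13755 controls.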
# Pol kappa inh-1 = qHTS for Inhibitors of Polymerase Kappa. hit rate 0.53% among 400,000. AID 588579, 2011. Potency, µM (titrated, usually from 107 µM), for the others: at the highest dose activity, negative = inhibition, usual class: inhibitors. DNA polymerase kappa (Homo sapiens), Q9UBT6. purified Pol kappa, fluorescent DNA synthesis assay, 10 min; also: % is scaled to controls: 0 for no effect and ±100 for the full control effect
# Target sequence (Q9UBT6 whole entry, looked up): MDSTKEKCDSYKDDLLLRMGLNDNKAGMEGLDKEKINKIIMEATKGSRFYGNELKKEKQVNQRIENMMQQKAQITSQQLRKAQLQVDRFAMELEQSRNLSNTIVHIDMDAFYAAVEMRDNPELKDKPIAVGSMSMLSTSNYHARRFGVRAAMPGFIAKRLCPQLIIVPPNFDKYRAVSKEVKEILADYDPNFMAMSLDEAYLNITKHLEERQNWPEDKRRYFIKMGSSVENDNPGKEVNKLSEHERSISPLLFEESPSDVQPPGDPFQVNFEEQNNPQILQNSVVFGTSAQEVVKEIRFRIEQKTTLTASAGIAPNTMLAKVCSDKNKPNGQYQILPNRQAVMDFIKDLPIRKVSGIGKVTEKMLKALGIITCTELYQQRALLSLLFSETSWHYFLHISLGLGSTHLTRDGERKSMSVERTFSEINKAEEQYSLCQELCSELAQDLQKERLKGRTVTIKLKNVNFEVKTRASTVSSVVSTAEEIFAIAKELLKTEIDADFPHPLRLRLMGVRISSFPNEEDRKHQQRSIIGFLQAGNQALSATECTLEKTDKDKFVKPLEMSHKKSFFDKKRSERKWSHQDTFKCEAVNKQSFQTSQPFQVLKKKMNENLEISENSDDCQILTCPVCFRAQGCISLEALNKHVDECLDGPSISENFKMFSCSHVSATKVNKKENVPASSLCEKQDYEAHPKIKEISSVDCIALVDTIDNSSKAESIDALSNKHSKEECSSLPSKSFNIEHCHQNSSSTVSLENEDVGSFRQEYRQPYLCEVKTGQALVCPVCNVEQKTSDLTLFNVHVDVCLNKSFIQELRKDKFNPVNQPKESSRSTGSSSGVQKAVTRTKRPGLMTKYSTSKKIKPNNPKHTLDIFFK
#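 Here, compound and 10 nM enzyme are combined for 15 min at room temperature; adding 50 nM substrate (final) starts DNA synthesis, tracked by fluorescence at 0 and 10 min against buffer-only wells.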
# L3MBTL1 block = qHTS Assay for the Inhibitors of L3MBTL1. Lethal(3)malignant brain tumor-like protein 1 (Homo sapiens), Q9Y468. AlphaScreen L3MBTL1–H3K9me1 peptide binding. Potency, µM (series often up to 57.1 µM), for the others: at the highest dose activity, negative = inhibition, hits mostly inhibitors. hit rate 0.66% among 230,000; also: % is scaled to controls: 0 for no effect and ±100 for the full control effect; nearly all actives have a fitted effect of over 60% in size
#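 AlphaScreen assay: L3MBTL1 (50 nM final) was preincubated 30 min at room temperature with biotinylated H3(1-15)K9me1 peptide (75 nM final), then 30 min with library compounds; streptavidin donor and nickel chelate acceptor beads (10 ug/mL final) added, 30 min dark.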
# Pol eta inh-1 = qHTS for Inhibitors of Polymerase Eta; AID 588591, 2011; hit rate 1.2% among 390,000; DNA polymerase eta (Homo sapiens), Q9Y253; Potency, µM (highest dose often 114 µM), for inactives: top-dose activity change, negative = inhibition, actives largely listed as inhibitors; recombinant Pol eta, fluorescent DNA replication assay; also: % is scaled to controls: 0 for no effect and ±100 for the full control effect
#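 Fluorescent replication assay: 50 nM final substrate added after a 15 min room-temperature compound preincubation with 10 nM enzyme. Signal taken at 0 min and again at 10 min.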
# POLB inh = qHTS Assay for Inhibitors of DNA Polymerase Beta. AID 485314, 2010. Pol beta primer extension/strand displacement, fluorescence kinetic. Potency, µM (titrated, usually from 114 µM), without a hit: at the highest dose activity change, negative = inhibition, actives largely listed as inhibitors. hit rate 1.3% among 340,000; also: % is scaled to controls: 0 for no effect and ±100 for the full control effect
#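 Preincubation: enzyme (10 nM) with compound, 15 min, RT. Reaction: substrate added to 50 nM final. Reads: 0 and 10 min. Analysis: normalized, Hill fit.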
# Pol iota inh = qHTS for Inhibitors of Polymerase Iota; Potency, µM (top dose mostly 115 µM), for the others: top-dose activity, negative = inhibition, most hits filed as inhibitors; Pol iota fluorescent replication assay, 10 min; AID 588590, 2011; DNA polymerase iota (Homo sapiens), Q9UNA4; hit rate 1% among 390,000
#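 Pol iota at 10 nM preincubated 15 min with compounds at room temperature; reaction started with fluorescent substrate, 50 nM final. Fluorescence read kinetically at 0 and 10 min; buffer-only wells as negative control.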
# Pol kappa inh-2 = qHTS for Inhibitors of Polymerase Kappa: Confirmatory Assay for Cherry-picked Compounds. shares compounds with Pol eta inh-1. purified Pol-kappa, fluorescent strand-displacement substrate. Potency, µM, most hits filed as inhibitors. hit rate 76% among 920. AID 720501, 2013
# Pol eta inh-2 = qHTS for Inhibitors of Polymerase Eta: Confirmatory Assay for Cherry-picked Compounds. shares compounds with Pol eta inh-1. Pol eta primer extension, TAMRA/BHQ fluorescence, 10 min. Potency, µM, most hits filed as inhibitors. hit rate 64% among 2,600
# * hit, by the source's call; ? = inconclusive; nt = not tested or not shown; [ ] = dose if it differs, or a comment. Calls follow the shape of the dose curve; as a rule, active = well fitted curve in the direction sought with a large enough effect; inconclusive = small, poorly fitted or top-dose-only effect, or another doubt; inactive = no such curve, though single readings can be large; an effect the other way counts as inactive or inconclusive. Potency is read from the fitted curve at half-maximal effect.
SMILES,APEX1 inh,Pol kappa inh-1,L3MBTL1 block,Pol eta inh-1,POLB inh,Pol iota inh,Pol eta inh-2,others
O=C(O)c1ccc(CSc2nnc(-c3ccc([S+](=O)([O-])N4CCCC4)cc3)n2-c2ccccc2)cc1,-19.7%,nt,nt,nt,nt,nt,nt,
O=C(O)C1Cc2ccccc2CN1C(=O)COc1ccc(Cl)cc1Cl (stereo not drawn),?,-42.0%,nt,25.1µM*,?,12.0%,?,
CC[C@]12c3[nH]c4ccccc4c3CCN1C(=O)C(CC(=O)NCc1ccco1)C[C@@H]2C(=O)N1CCN(C(=O)c2ccco2)CC1 (stereo partly drawn),2.7%,-13.6%,-0.2%,1.0%,nt,27.0%,nt,
CC(C)c1ccc(OCc2ccc(C(=O)O)o2)cc1,?,-15.3%,nt,22.4µM*,10µM*,?,?,Pol kappa inh-2=42.3*
O=C(O)C/C(=C\c1cccc(NC(=O)c2ccccc2Cl)c1)c1nc2ccccc2s1,0.0%,?,nt,50.1µM*,?,50.1µM*,?,
C/C(=N\NC(=O)c1nnn(-c2nonc2N)c1-c1ccccc1)c1ccco1,-4.6%,3.9%,nt,0.9%,-1.3%,-12.5%,nt,
O=C(Cn1nnc(-c2cccs2)n1)NCc1ccco1,-3.9%,-2.1%,-13.4%,5.3%,15.0%,-28.2%,nt,
COc1ccc(C2C(C(C)=O)=C(C)N=c3s/c(=C\c4cc(C)n(C)c4C)c(=O)n32)c(OC)c1 (stereo not drawn),-8.9%,-12.2%,-17.8%,-24.2%,12.2%,-8.2%,nt,
Cc1ccc(-n2c(O)c(C=Nc3ccccc3-c3n[nH]c(=S)[nH]c3=O)c3ccccc3c2=O)cc1C,-4.2%,?,-14.0%,31.6µM*,?,?,?,
COc1cc([N+](=O)[O-])cc(/C=N/NC(=O)Cn2cncn2)c1O,0.1%,-18.8%,?,-4.5%,4.2%,?,nt,
N#Cc1c(-c2ccccc2)cc(-c2ccc3c(c2)OCO3)[nH]c1=O,34.8%,2.1%,2.3%,-15.0%,nt,17.1%,nt,
Cc1ccc(S(=O)(=O)N/N=C\c2ccc(C)o2)cc1,-3.4%,?,?,44.7µM*,39.8µM*,?,67.5*,
COc1ccc(C(=O)NCC(=O)OCC(=O)Nc2sccc2C#N)cc1OC,?,?,-28.5%,50.1µM*,?,-75.1%,?,
C[C@]12CC[C@@H]3c4ccc(O)cc4CC[C@H]3[C@@H]1CCC2OC(=O)CCC1CCCC1 (stereo partly drawn),nt,-30.3%[60.1 µM],nt,nt,nt,nt,nt,
CCN(CC)S(=O)(=O)c1ccc(/C=C/C(=O)OCC(=O)NCc2ccco2)cc1,?,?,?,15.8µM*,nt,35.5µM*,?,Pol kappa inh-2=42.3*
C[C@@H]1CN([C@H](C)CO)C(=O)CCCn2nncc2CO[C@H]1CN(C)Cc1ccc(Cl)c(Cl)c1,nt,nt,nt,-19.5%,nt,nt,nt,
O=C(C1Cc2ccccc2CN1C(=O)c1ccccc1)N1CCN(c2ccccc2)CC1 (stereo not drawn),?,?,?,79.4µM*,31.6µM*,?,75.7*,Pol kappa inh-2=?
O=C(COC(=O)Cc1ccc(S(=O)(=O)N2CCOCC2)s1)NCCc1ccccc1,?,?,nt,79.4µM*,22.4µM*,?,?,
CC(C)(C)c1ccc2c(c1)OC(C(=O)N/N=C/c1ccc([N+](=O)[O-])o1)CO2 (stereo not drawn),-2.1%,-7.9%,20.0%,-10.0%,4.3%,?,nt,
CC(C)=CC(=O)OCC(=O)Nc1nc(C)c(Cl)cc1Cl,1.8%,-9.4%,-0.6%,0.9%,20.8%,2.2%,nt,
OCc1cccc(-c2noc(-c3ccccc3F)n2)c1,56.9%,nt,nt,nt,nt,nt,nt,
O=C(O)c1ccc(Oc2nc3ccccc3s2)cc1,nt,-9.7%,nt,-17.7%,nt,21.2%,nt,
O=C(O)c1ccc(-n2ncc(Cl)c(Cl)c2=O)cc1,nt,nt,nt,22.4µM*,nt,nt,47.8*,Pol kappa inh-2=29.9*
Cc1c(N2C(=O)c3ccc(Br)cc3C2=O)c(=O)n(-c2ccccc2)n1C,-8.8%,-3.8%,0.0%,-7.0%,?,21.1%,nt,
N#CC1=C(N)Oc2n[nH]c(-c3cccnc3)c2C1c1ccc([N+](=O)[O-])o1 (stereo not drawn),-5.2%,?,?,28.2µM*,-2.1%,?,67.5*,
SMILES,APEX1 inh,Pol kappa inh-1,L3MBTL1 block,Pol eta inh-1,POLB inh,Pol iota inh,Pol eta inh-2,others
COc1cccc(/C=N/Nc2cc(-n3nc(C)cc3-c3ccccc3)ncn2)c1O,7.4%,-20.9%,-3.5%,-21.0%,4.7%,?,nt,
Cc1ccc(S(=O)(=O)Nc2cc(Br)cc3cccnc23)cc1,nt,-11.0%,nt,nt,nt,?,nt,
Cc1nnc(SCC2=C(C(=O)O)N3C(=O)C(NC(=O)C(C)n4nc(C(F)(F)F)cc4C)C3SC2)s1 (stereo not drawn),-5.7%,-33.3%,nt,22.4µM*,17.8µM*,-19.1%,26.9*,
CC(=O)c1ccc(NC(=O)Nc2ccc3snnc3c2)cc1,nt,-24.2%,nt,?,?,89.1µM*,nt,Pol kappa inh-2=?
Cc1noc(C)c1COc1ccc(C(=O)OCC(=O)N2CC(=O)Nc3ccccc32)cc1,-4.0%,-11.4%,35.8%,-5.5%,2.8%,-7.7%,nt,
CN(C)CCNC(=O)C(=O)Nc1cc2c3c(c1)CCC(=O)N3CCC2,13.6%,-14.9%,nt,-21.4%,25.6%,-1.3%,nt,
CC[n+]1c(/C=C(\C)OC)sc2ccccc21,0.9%,-4.4%,-5.5%,-6.2%,9.1%,11.1%,nt,
O=C(O)c1cc([N+](=O)[O-])cc2c1C=Cc1ccccc1O2,-13.5%,?,nt,28.2µM*,56.2µM*,?,nt,Pol kappa inh-2=?
Cc1ccc(/C=N/NS(=O)(=O)c2ccc([N+](=O)[O-])cc2)o1,?,-11.6%,7.7%,-7.7%,-13.2%,1.5%,nt,
Cc1cc(C(=O)O)c(C)n1-c1ccccc1,-2.8%,-6.5%,nt,9.4%,6.2%,3.5%,nt,
Cc1ccc(S(=O)(=O)N2CCCc3cc(NC(=O)c4ccc(C(C)(C)C)cc4)ccc32)cc1,nt,-4.7%[60.1 µM],nt,-15.2%,2.7%,7.5%,nt,
COc1ccc(-c2cc(=O)c3c(O)cc(OC4OC(COC5OC(C)C(O)C(O)C5O)C(O)C(O)C4O)cc3o2)cc1O (stereo not drawn),28.2%,?,-13.6%,22.4µM*,nt,?,30.1*,Pol kappa inh-2=11.9*
